40 compounds from PubChem BioAssay (NCI) can be followed below.

The structures appear in SMILES notation. The panel holds about 83,000 compounds, 20% with a hit somewhere; the sample as a whole holds those more often.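 Cells were grown in 96-well plates and exposed to the test compound at a single concentration for 48 hours; results are reported as percent growth, with values below 10 considered active.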 The source made the active and inactive calls.

The test concerns HL-60(TB) leukemia. In words: NCI-60 one-dose screen, 48 h (100 = growth as untreated, 0 = no growth, -100 = all killed). Conditions: 10 µM unless noted.
In the case of `COC(=O)N[C@H]1CCc2cc(OC)c(OC)c(OC)c2-c2ccc(SC)c(=O)cc21`, the growth was -45.4% (active).
The figure for `O=C1/C(=C/c2cc(F)cc(F)c2)Cc2cc(F)cc(F)c21` is 122% (inactive); for `COc1ccc(Cn2c(Br)c3c(c2Br)-c2nc(N)sc2CC3)cc1` it is -16% (active).
The figure for `O=c1[nH]c(-c2ccc(Cl)cc2)cn1-c1ccc(-n2cc(-c3ccc(Cl)cc3)[nH]c2=O)cc1` is 112% (inactive); for `CCCCc1ccc(NC(=O)N(CCCl)N=O)cc1` it is 98.8% (inactive).
With `COc1cc(-c2nn(-c3cccc(NC(=O)c4ccc(Cl)c(C(F)(F)F)c4)c3)cc2-c2ccncc2)ccc1Cl` the figure was 3.23% (active); with `COc1ccc2[nH]cc(/C=C3/C(=O)Nc4ccc(Cl)cc43)c2c1`, 53.4% (inactive).
For `Nc1n[nH]c2ccc([C@@H]3Nc4cc5[nH]ncc5cc4[C@H]4C5CCC(C5)[C@@H]34)cc12` (stereo not given in full), the growth was -8.95% (active).
Consider `O=C1c2c(O)cc(O)cc2-c2c(-c3ccc(O)cc3)oc3cc(O)cc1c23`, for which the growth was 17% (inactive).
On to `O=c1ccn(C2CC(O)C(O)C(CO)O2)c(=O)[nH]1` (stereo not given), for which the growth is 90.4% (inactive).
`c1ccc(COc2ccc(Nc3ncnc4c3cnn4-c3ccccc3)cc2)cc1`: the growth is 99.8% (inactive).
With `FC(F)(F)c1cccc(Oc2ccc(Nc3ncnc4ccc(OCCCN5CCOCC5)cc34)cc2Cl)c1` the figure was 32.8% (inactive); with `CN1C(=O)C2(NN=C(c3cccc4ccccc34)S2)c2ccccc21` (stereo not given), 34.7% (inactive).
As to `CCN1CCN(c2ccc(Nc3cc(-c4cccnc4Nc4c(Cl)c(OC)cc(OC)c4Cl)ncn3)cc2)CC1`, the growth is 56% (inactive).
With `O=C(/C=C/c1ccc([N+](=O)[O-])cc1)c1ccc2c3c(cccc13)CC2` the figure was 14.4% (inactive); with `CCOC(=O)Cc1cnn(C)c1NC(=O)c1ccc(Cl)cc1NC(C)=O`, 102% (inactive).
As to `CCc1c(Cl)nc(N)nc1Nc1ccc(C)c(C)c1`, the growth was 88.1% (inactive).
The figure for `Oc1ccccc1C=Nc1ccccc1N=Cc1ccccc1O.[Cu+2]` is 55.8% (inactive); for `O=C(Nc1ccc(F)cc1)Nc1ccc(CCO)cc1` it is 101% (inactive).
Take `CC1=Nc2cnc(Nc3ccc(N4CCCCC4)cc3)nc2Nc2ccccc21`: the growth was 28.1% (inactive).
`COc1ccc(-c2nn(-c3cccc(NC(=O)Nc4cccc(C(F)(F)F)c4)c3)cc2-c2ccncc2)cc1Cl`: the growth is 3.19% (active).
The figure for `COc1ccc(-c2c(NC(=O)Nc3ccc(Cl)c(C(F)(F)F)c3)cnn2-c2ccc(S(N)(=O)=O)cc2)cc1` is -15% (active).
With `COc1cc(-c2n/c(=C\c3c(O)[nH]c4cc(Cl)ccc34)cc3c2=Nc2ccccc2-3)cc(OC)c1OC` the figure was 89.6% (inactive); with `CCOC(=O)c1nc(Nc2ccc(C(C)=O)cc2)sc1C`, 95.5% (inactive); with `CCOC(=O)C(C(=O)OCC)C1CCCCC1`, 105% (inactive).
The figure for `O=C(NC(CSSCC(NC(=O)c1ccccc1)C(=O)O)C(=O)O)c1ccccc1` (stereo not given) is 60.7% (inactive).
As to `Nn1c(SCC(=O)Nc2cc(Cl)c(Cl)cc2Cl)nnc1-c1cc(F)c(Cl)cc1Cl`, the growth is 92% (inactive).
`COc1cc(/C=C2\C(=O)Nc3ccccc32)cc(OC)c1O`: the growth is 1.88% (active).
The figure for `O=C(N/N=C/c1ccc([N+](=O)[O-])cc1)c1ccccc1Nc1cccc(C(F)(F)F)c1` is 108% (inactive); for `CC1(C)CN(CCNc2nccc(-c3c(-c4cccc(O)c4)nc4sccn34)n2)S(=O)(=O)N1` it is 82.5% (inactive); for `CC(=O)c1c(C)[nH]c(-c2nc3ccc(N4CCN(C)CC4)cc3[nH]2)c1-c1ccc(OCC2CCOCC2)cc1` it is -12.9% (active).
Consider `CCOC(=O)N1C/C(=C/c2ccc(Cl)cc2)C(=O)/C(=C/c2ccc(Cl)cc2)C1`, for which the growth was 61.5% (inactive).
With `CC(C)(C)c1nn(-c2ccccc2)c2c1C(=O)CSC(c1ccc3c(c1)OCO3)N2` (stereo not given) the figure was 89.5% (inactive).
With `COc1cc(C(=O)/C=C/c2c(C(F)(F)F)nc3ccccn23)cc(OC)c1OC` the figure was -9.98% (active); with `O=C1/C=C/[C@@H](O)[C@@H]2C[C@@H](O)C[C@H]2/C=C/CCC[C@H](CCOCc2ccccc2)O1`, 0.107% (active); with `CC(C)=CCC[C@H](C)c1ccc(C)c2c1OCN(CCO)C2`, 90.8% (inactive).
On to `COC(=O)c1c2c(c(C)[n+]([O-])c1C)C(=O)C(NCCN1CCOCC1)=CC2=O`, for which the growth was 52.4% (inactive).
With `O=[N+]([O-])c1ccc(-c2cc3c(Nc4ccc(Sc5nc6ccccc6s5)c(Cl)c4)ncnc3s2)cc1` the figure was 21.6% (inactive).
With `O=C(Nc1ccc2ncnc(Nc3ccc(Oc4cccc(F)c4)c(Cl)c3)c2c1)c1ccc(CN2CCOCC2)cc1` the figure was -11.3% (active); with `CN1CCN(c2ccc(-c3cnc4c(-c5csc6ccccc56)cnn4c3)cc2)CC1`, 9.53% (active).
